From PubChem BioAssay (NCATS)
Inconclusive results are not listed. The source made the active and inactive calls. Unless noted, calls come from the whole dose curve.

assay: qHTS for Inhibitors of the Functional Ribonucleoprotein Complex (vRNP) of Lassa (LASV) Arenavirus: Viability assay - alamar blue signal for LASV Primary Screen (AID 1347083; calls by dose curve; tested in HEK293 reporter line; note: nearly all actives have a fitted effect of over 80% in size; note: potency is the fitted concentration of half-maximal effect; for activity change, negative = reduced viability: % is set by controls: 0 for no effect and ±100 for the full control effect); settings: cell viability, alamar blue fluorescence (LASV minigenome counter-screen); series mostly up to 57.5 µM; activity change, negative = reduced viability: at the top concentration

| Structure (SMILES) | activity change, negative = reduced viability | Potency |
| --- | --- | --- |
| CC(=O)OC1(C)CC(C)C(=O)C(C(O)CC2CC(=O)NC(=O)C2)C1 (stereo unspecified) | -146% (inactive) | – |
| Cc1ncnc2nc[nH]c12 | – | 1.58 µM (active) |
| Oc1ccc(C2=Cc3ccc(O)cc3OC2)cc1 | – | 24.3 µM (active) |
| CC(C)C[C@@H]1NC(=O)[C@H](Cc2ccccc2)N(C)C(=O)[C@H](C)NC(=O)c2ccccc2NC(=O)[C@H](Cc2ccc(O)cc2)N(C)C1=O | – | 8.91 µM (active) |
| O=C(Nc1nc2cccc(-c3ccc(CN4CCS(=O)(=O)CC4)cc3)n2n1)C1CC1 | – | 38.5 µM (active) |
| COc1cc2c(cc1O)CCC1C2CC[C@@]2(C)C1CC[C@@H]2O (stereo partly specified) | – | 5.44 µM (active) |
| COCCOc1nc(-c2ccc(Cl)c(Cl)c2)n(-c2ccc(NC(=O)CCl)cc2)n1 | -32.2% (inactive) | – |
| O=C(O)C=Cc1ccc(O)c(O)c1 | – | 43.2 µM (active) |
| C[C@@]12C(=O)OC(=O)[C@@]1(C)C1CCC2O1 | – | 19.3 µM (active) |
| CC[C@]12C=CCN3CC[C@@]4(c5cc([C@@]6(C(=O)OC)C[C@H]7C[C@@H](C(C)(F)F)CN(Cc8c6[nH]c6ccccc86)C7)c(OC)cc5N(C)[C@H]4[C@@](O)(C(=O)OC)[C@H]1OC(C)=O)[C@@H]32 | – | 0.0172 µM (active) |
| Oc1cc(-c2nc(-c3ccccc3)[nH]c2-c2ccncc2)ccc1Cl | – | 1.53 µM (active) |
| CCCCCCC/C=C/C=O | 12% [at 115 µM] (inactive) | – |
| C=C1C(=O)C=C[C@]2(C)C[C@@H]3OC(=O)[C@](C)(O)[C@H]3C[C@@H]12 | – | 14.1 µM (active) |

assay: Cytotoxicity counterscreen for inhibitors of SARS-CoV-2 cell entry (AID 1645845); settings: cell viability (SARS-CoV-2 entry assay cells); series mostly up to 57.1 µM; activity change, negative = cytotoxicity: at the top concentration; note: nearly all actives have a fitted effect of over 50% in size; for activity change, negative = cytotoxicity: % is set by controls: 0 for no effect and ±100 for the full control effect
Method in brief: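 HEK293-ACE2 cells (Expi293F stably expressing human ACE2) seeded overnight, then compound for 1 h plus 48 h at 37C. Viability as ATP content by luminescence; normalized to wells with cells and media-only wells.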

| Structure (SMILES) | activity change, negative = cytotoxicity | outcome |
| --- | --- | --- |
| Oc1ccc2ccccc2c1SSc1c(O)ccc2ccccc12 | 0.556% (inactive) | – |
| Cc1cc(Nc2ncnc3ccc(-c4ccc(CNCCS(C)(=O)=O)o4)cc23)ccc1Oc1ccn2ncnc2c1 | -6.61% (inactive) | – |
| COC(=O)Nc1nc2ccc(C(=O)c3ccc(F)cc3)cc2[nH]1 | -10.8% (inactive) | – |
| CCOC(=O)N1CCN(/[N+]([O-])=N/Oc2ccc([N+](=O)[O-])cc2[N+](=O)[O-])CC1 | 4.51% (inactive) | – |
| COc1ccc(-n2c(C)c([N+](=O)[O-])c3ccc(O)cc32)cc1 | -19.8% (inactive) | – |
| C[C@]12CC[C@H](O)CC1=CCC1C2CC[C@]2(C)C(n3cnc4ccccc43)=CCC12 (stereo partly specified) | – | inactive |
| COc1ccc(COc2cc3oc(=O)c4cc(C(C)O)ccc4c3cc2OC)cc1 (stereo unspecified) | -2.23% (inactive) | – |
| CCN(CC)CCCC(C)Nc1nc(C)cc(Nc2ccc3nc(C)cc(N)c3c2)n1 (stereo unspecified) | -1.33% (inactive) | – |
| CCOC(=O)N1c2ccc(C(F)(F)F)cc2[C@@H](N(Cc2cc(C(F)(F)F)cc(C(F)(F)F)c2)C(=O)OC)C[C@H]1CC | 0.502% (inactive) | – |
| c1nc2nc(Nc3ccc(N4CCOCC4)cc3)nc(NC3CCCCC3)c2[nH]1 | -10.3% (inactive) | – |

assay: Primary qHTS to identify inhibitors of SARS-CoV-2 cell entry (AID 1645846); settings: SARS-CoV-2 pseudovirus cell entry assay, luminescence; activity change, negative = inhibition: at 57.1 µM (top of the series) unless noted; series mostly up to 57.1 µM; note: nearly all actives have a fitted effect of over 45% in size; note: potency is the fitted concentration of half-maximal effect
Method in brief: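 Inhibition of spike-mediated entry was scored in human ACE2-transfected Expi293F cells. Particles were MLV-pseudotyped with Wuhan-Hu-1 S carrying a 19-aa C-terminal deletion; signal was luciferase after two days, scaled between spike PP and fusion-protein-free PP.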

| Structure (SMILES) | outcome | Potency | activity change, negative = inhibition [%] |
| --- | --- | --- | --- |
| Cc1cc(Nc2ncnc3ccc(-c4ccc(CNCCS(C)(=O)=O)o4)cc23)ccc1Oc1ccn2ncnc2c1 | inactive | – | – |
| COC(=O)Nc1nc2ccc(C(=O)c3ccc(F)cc3)cc2[nH]1 | – | 1.26 µM (active) | – |
| CCOC(=O)N1CCN(/[N+]([O-])=N/Oc2ccc([N+](=O)[O-])cc2[N+](=O)[O-])CC1 | – | – | -5.73 |
| O=C(NC1CC1)c1cccc(-c2ccc3c(NC(=O)C4CC4)n[nH]c3c2)c1 | – | 7.94 µM (active) | – |
| CN1c2ccccc2C(=O)N2CCc3c([nH]c4ccccc34)C21 (stereo unspecified) | – | 6.31 µM (active) | – |
| COc1ccc(-n2c(C)c([N+](=O)[O-])c3ccc(O)cc32)cc1 | – | – | -4.69 |
| C[C@]12CC[C@H](O)CC1=CCC1C2CC[C@]2(C)C(n3cnc4ccccc43)=CCC12 (stereo partly specified) | inactive | – | – |
| COc1ccc(COc2cc3oc(=O)c4cc(C(C)O)ccc4c3cc2OC)cc1 (stereo unspecified) | – | – | -25.6 |
| CCN(CC)CCCC(C)Nc1nc(C)cc(Nc2ccc3nc(C)cc(N)c3c2)n1 (stereo unspecified) | – | – | -23.9 |
| CCOC(=O)N1c2ccc(C(F)(F)F)cc2[C@@H](N(Cc2cc(C(F)(F)F)cc(C(F)(F)F)c2)C(=O)OC)C[C@H]1CC | inactive | – | – |

assay: VSVG counterscreen qHTS to identify inhibitors of SARS-CoV-2 cell entry (AID 1645847); settings: VSV-G pseudotyped particle entry, luciferase; series mostly up to 57.2 µM; activity change, negative = inhibition: at the top concentration; note: potency is the fitted concentration of half-maximal effect; nearly all actives have a fitted effect of over 65% in size
Method in brief: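 Luminescence from a luciferase reporter, normalised to bald particle and VSV-G pseudotyped particle wells, is the read-out. Cells are HEK293 expressing human ACE2, exposed to compound 1 h before a 48 h particle infection at 37 °C.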

| Structure (SMILES) | Potency |
| --- | --- |
| COC(=O)Nc1nc2ccc(C(=O)c3ccc(F)cc3)cc2[nH]1 | 0.961 µM (active) |
| O=C(NC1CC1)c1cccc(-c2ccc3c(NC(=O)C4CC4)n[nH]c3c2)c1 | 15.2 µM (active) |
| CN1c2ccccc2C(=O)N2CCc3c([nH]c4ccccc34)C21 (stereo unspecified) | 3.83 µM (active) |
